# Laboratory results reported in PubChem BioAssay.
# For some of these results: Potency and affinity values are given separately. Calls of active or inactive are those of the source.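 The calls were made as follows, unless noted: active = earlier screen potentiator hit that boosts the TRPC4 ion channel at some dose, with a dose response; inactive = no potentiation, no dose response, or not a prior hit.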
# Assays:
# [1] = system: TRPC4 beta (transient receptor potential cation channel C4), mouse; assay: activators of mouse TRPC4 channel, confirmation, cell-based, Fluo4 calcium, HEK293 TRPC4beta/mu-opioid, duplicates, 10 µM (AID 2426;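 active = fluorescence ratio normalized to control raised more than 50% in primary screen plus both repeat runs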;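 as to activation: percent rise of integrated ratio over buffer wells lacking compound which define 0%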); conditions: Fluo4 calcium fluorescence, at 10 µM; active compounds read high
# [2] = system: transient receptor potential cation channel C4 beta (TRPC4), mouse; assay: activators of mouse TRPC4 channel, confirmation, cell-based, second round, Fluo4, HEK293 TRPC4beta/mu-opioid, 1 µM (AID 2461;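 active = primary screen active and over 50% activation in each of two duplicate runs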); conditions: Fluo4 calcium fluorescence, at 1 µM; active compounds read high
# [3] = system: TRPC4 (transient receptor potential cation channel C4 beta), mouse; assay: positive allosteric modulators of mouse TRPC4, confirmation, cell-based, second round, Fluo-4, HEK293 TRPC4beta/mu-opioid, 1 µM (AID 2554;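 active = primary screen hit whose fluorescence ratio, in both repeats, exceeds the weak agonist control mean by 3 SD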); conditions: DAMGO EC20, Fluo-4 calcium flux, at 1 µM; active compounds read high
# [4] = system: TRPC4 beta (transient receptor potential cation channel C4), mouse; assay: positive allosteric modulators of mouse TRPC4, confirmation, cell-based, Fluo-4, HEK293 TRPC4beta/mu-opioid (AID 2555;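 active = primary screen hit whose calcium fluorescence ratio, in both repeats, exceeds the weak agonist control mean by 3 SD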); conditions: DAMGO EC20, Fluo-4 calcium flux, at 10 µM; active compounds read high
# [5] = biological target: Short transient receptor potential channel 4 (Mus musculus) (UniProt Q9QUQ5); assay: inhibitors of mouse TRPC4 channel, confirmation, cell-based, Fluo4, HEK293 TRPC4beta/mu-opioid (AID 2636;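 active = calcium signal cut by more than 3 SD below the full-agonist control yet still positive, in both repeats and the earlier primary screen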); conditions: DAMGO, Fluo4 calcium flux, at 10 µM; active compounds read high
# [6] = biological target: Short transient receptor potential channel 4 (Mus musculus) (UniProt Q9QUQ5); assay: inhibitors of mouse TRPC4 channel, confirmation, cell-based, second round, Fluo4, HEK293 TRPC4beta/mu-opioid, 1 µM (AID 2637;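 active = calcium signal ratio cut to more than 3 SD under the fully stimulated control mean yet still positive, in both repeats and the primary screen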;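 as to inhibition: percent of integrated ratio relative to wells lacking test compound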); conditions: Fluo4 calcium flux, DAMGO, at 1 µM; active compounds read high
# [7] = biological target: Short transient receptor potential channel 4 (Mus musculus) (UniProt Q9QUQ5); assay: mouse TRPC4 channel activators, dose response, cell-based, HEK293 TRPC4/mu-opioid, Fluo-4 calcium (AID 434937;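 active = primary screen activator hit with a dose response curve and TRPC4 channel activation at any tested dose; inactive = no activation, no dose response, or not a primary hit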)
# [8] = biological target: Short transient receptor potential channel 4 (Mus musculus) (UniProt Q9QUQ5); assay: TRPC4 positive allosteric modulators, dose response, cell-based, HEK293 TRPC4/mu-opioid, Fluo-4 calcium, EC20 DAMGO (AID 434941);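 also: calcium entry triggered by an EC20 dose of DAMGO at the co-expressed mu-opioid receptor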
# [9] = biological target: Short transient receptor potential channel 6 (Mus musculus) (UniProt Q61143); assay: inhibition of mouse TRPC6 channel, confirmation, selectivity assay for TRPC4 inhibitor project, cell-based, HEK293, membrane potential dye, duplicate (AID 434948;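 active = active in primary screen and both duplicates, each dropping signal beyond three positive-control SD with fluorescence still positive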); conditions: HEK293 TRPC6, membrane potential dye fluorescence, at 10 µM, stimulated with maximal-effect acetylcholine; active compounds read high
# [10] = biological target: Short transient receptor potential channel 6 (Mus musculus) (UniProt Q61143); assay: activation of mouse TRPC6 channel, confirmation, selectivity assay for TRPC4 activator project, cell-based, HEK293, membrane potential dye, duplicate (AID 434950;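 active = membrane potential signal rise above negative control mean plus 3 SD in both duplicates, also active in the earlier TRPC4 screen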); conditions: HEK293 TRPC6, membrane potential fluorescence, at 10 µM; active compounds read high
# [11] = biological target: Short transient receptor potential channel 6 (Mus musculus) (UniProt Q61143); assay: TRPC6 potentiation by TRPC4 potentiator hits, confirmation, selectivity assay for TRPC4 potentiator project, HEK293 cells, membrane potential dye, duplicate (AID 434952;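 active = compound raising the membrane signal above positive-control mean plus 3 SD in both repeats, and a primary screen hit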); conditions: HEK293 TRPC6, membrane potential dye fluorescence, at 10 µM, maximal acetylcholine added after compound; active compounds read high
# [12] = biological target: Short transient receptor potential channel 4 (Mus musculus) (UniProt Q9QUQ5); assay: calcium flux activators in TRPC4/5HT1a cells, counter-screen for TRPC4 activator project, cell-based, second counter screen, HEK293 TRPC4/5HT1a, Fluo-4 (AID 434977;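 active = calcium signal rise above buffer-control mean plus 5 SD in both duplicates, and also a hit in the primary screen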;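 as to activation: plate controls were assay buffer for no effect and maximal serotonin response for full effect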); conditions: Fluo-4 calcium flux, at 10 µM; active compounds read high
# [13] = calcium flux inhibitors in TRPC4/5HT1a cells, confirmation, counter-screen for TRPC4 inhibitor project, cell-based, second counter screen, HEK293 TRPC4/5HT1a, Fluo-4 (AID 434978;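 active = primary screen active whose calcium signal fell more than 3 SD beyond the full-serotonin control mean in both duplicate plates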;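 as to outcome: serotonin given first at submaximal then at maximal dose after compound preincubation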); conditions: Fluo-4 calcium flux, at 10 µM, serotonin added to trigger calcium flux; active compounds read high
# [14] = system: TRPC4 (mouse), co-expressed with 5HT1a in HEK293; assay: calcium flux potentiators in TRPC4/5HT1a cells, confirmation, counter-screen for TRPC4 potentiator project, cell-based, second counter screen, HEK293 TRPC4/5HT1a, Fluo-4 (AID 434979;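 active = signal rise over 3 SD above mean of control wells given weak agonist, in both repeats and first screen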); conditions: Fluo-4 calcium flux, at 10 µM, serotonin added at its EC20 dose; active compounds read high
# [15] = calcium flux activation in mu-opioid HEK293 cells, confirmation, counter-screen for TRPC4 activator project, cell-based, HEK293 mu-opioid receptor line (AID 449723;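 active = hit in primary screen, with calcium signal over 5 SD above buffer well mean in both duplicates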;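 also: counter screen cells carry the mu-opioid receptor alone and lack TRPC4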); conditions: Fluo-4 calcium fluorescence, at 10 µM; active compounds read high
# [16] = calcium flux enhancement in mu-opioid HEK293 cells, confirmation, counter-screen for TRPC4 allosteric potentiator project, cell-based, HEK293 mu-opioid receptor line (AID 449724;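 active = calcium signal rise more than 3 SD above the low-dose agonist control mean, in both duplicate plates and the primary screen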); conditions: Fluo-4 calcium flux, at 10 µM, compound added before EC20 DAMGO stimulus; active compounds read high
# Sequence of Short transient receptor potential channel 4 (Mus musculus) (Q9QUQ5 whole entry, looked up): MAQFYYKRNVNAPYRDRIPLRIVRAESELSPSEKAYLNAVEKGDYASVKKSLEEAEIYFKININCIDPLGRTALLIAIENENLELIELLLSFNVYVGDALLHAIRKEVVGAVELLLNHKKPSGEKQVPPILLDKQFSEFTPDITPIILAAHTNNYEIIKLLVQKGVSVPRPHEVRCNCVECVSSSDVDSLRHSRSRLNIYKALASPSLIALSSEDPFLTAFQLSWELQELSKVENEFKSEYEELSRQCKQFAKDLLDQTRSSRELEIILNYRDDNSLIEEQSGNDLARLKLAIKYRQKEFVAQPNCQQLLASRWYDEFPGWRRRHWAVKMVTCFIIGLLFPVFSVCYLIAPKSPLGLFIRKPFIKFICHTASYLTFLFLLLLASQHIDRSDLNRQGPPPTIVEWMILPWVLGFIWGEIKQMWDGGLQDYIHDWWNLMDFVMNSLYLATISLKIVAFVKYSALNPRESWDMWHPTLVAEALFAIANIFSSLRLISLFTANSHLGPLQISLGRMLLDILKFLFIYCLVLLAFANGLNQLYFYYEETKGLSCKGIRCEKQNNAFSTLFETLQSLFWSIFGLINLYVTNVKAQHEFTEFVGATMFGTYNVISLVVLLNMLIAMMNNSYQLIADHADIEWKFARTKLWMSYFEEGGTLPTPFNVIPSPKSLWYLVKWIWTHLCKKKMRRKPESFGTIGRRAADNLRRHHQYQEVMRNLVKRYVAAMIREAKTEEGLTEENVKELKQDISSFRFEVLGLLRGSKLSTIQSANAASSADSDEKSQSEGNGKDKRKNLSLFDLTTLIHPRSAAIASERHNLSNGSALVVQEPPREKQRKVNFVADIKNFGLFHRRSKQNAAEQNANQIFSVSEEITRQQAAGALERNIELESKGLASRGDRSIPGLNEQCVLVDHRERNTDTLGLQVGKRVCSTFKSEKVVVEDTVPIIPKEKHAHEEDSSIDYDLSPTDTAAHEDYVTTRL
# Sequence of Short transient receptor potential channel 6 (Mus musculus) (Q61143 whole entry, looked up): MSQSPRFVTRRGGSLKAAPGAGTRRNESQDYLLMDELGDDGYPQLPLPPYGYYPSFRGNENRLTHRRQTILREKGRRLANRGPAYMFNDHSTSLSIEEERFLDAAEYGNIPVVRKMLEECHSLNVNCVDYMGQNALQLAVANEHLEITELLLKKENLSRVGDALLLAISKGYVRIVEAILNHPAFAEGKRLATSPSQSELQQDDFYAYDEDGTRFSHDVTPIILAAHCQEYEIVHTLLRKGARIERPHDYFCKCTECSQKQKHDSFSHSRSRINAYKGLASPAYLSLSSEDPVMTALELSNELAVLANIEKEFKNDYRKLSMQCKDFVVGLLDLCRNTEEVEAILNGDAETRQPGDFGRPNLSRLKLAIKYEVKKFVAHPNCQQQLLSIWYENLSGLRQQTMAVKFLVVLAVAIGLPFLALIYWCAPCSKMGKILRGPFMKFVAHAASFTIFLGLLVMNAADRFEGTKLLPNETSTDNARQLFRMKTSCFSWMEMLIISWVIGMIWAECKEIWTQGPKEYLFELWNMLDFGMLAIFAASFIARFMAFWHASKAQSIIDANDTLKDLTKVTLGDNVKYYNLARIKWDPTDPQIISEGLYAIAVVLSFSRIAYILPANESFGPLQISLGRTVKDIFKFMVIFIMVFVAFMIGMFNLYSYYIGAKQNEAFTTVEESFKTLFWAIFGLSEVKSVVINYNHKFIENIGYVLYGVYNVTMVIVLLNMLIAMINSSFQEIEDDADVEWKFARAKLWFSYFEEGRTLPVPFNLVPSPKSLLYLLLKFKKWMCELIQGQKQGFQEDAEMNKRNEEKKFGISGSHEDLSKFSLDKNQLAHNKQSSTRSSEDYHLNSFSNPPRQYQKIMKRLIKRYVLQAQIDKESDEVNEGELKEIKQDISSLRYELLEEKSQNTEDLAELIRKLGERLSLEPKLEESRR
structure (smiles),measurement,setting,value
CN(Cc1ccccc1)C(=O)CSc1nnc(-c2ccco2)n1-c1ccccc1,outcome,[1],inactive
same,outcome,[2],inactive
same,outcome,[3],inactive
same,outcome,[4],inactive
same,inhibition,[5],71% (active)
same,inhibition,[6],43% (active)
same,outcome,[7],inactive
same,outcome,[8],inactive
same,outcome,[9],inactive
same,outcome,[10],inactive
same,outcome,[11],inactive
same,outcome,[12],inactive
same,outcome,[13],inactive
same,outcome,[14],inactive
same,outcome,[15],inactive
same,outcome,[16],inactive
COc1cccc(CNC(=O)CCC2CCCN(Cc3cc(Cl)ccc3O)C2)c1 (stereo unspecified),outcome,[1],inactive
same,outcome,[2],inactive
same,outcome,[3],inactive
same,outcome,[4],inactive
same,inhibition,[5],93% (active)
same,outcome,[6],inactive
same,outcome,[7],inactive
same,outcome,[8],inactive
same,outcome,[9],inactive
same,outcome,[10],inactive
same,outcome,[11],inactive
same,outcome,[12],inactive
same,inhibition,[13],29% (active)
same,outcome,[14],inactive
same,outcome,[15],inactive
same,outcome,[16],inactive
O=C1CN=C(Nc2cccc(C(F)(F)F)c2)N1C1CCCC1,outcome,[1],inactive
same,outcome,[2],inactive
same,outcome,[3],inactive
same,outcome,[4],inactive
same,inhibition,[5],94% (active)
same,outcome,[6],inactive
same,outcome,[7],inactive
same,outcome,[8],inactive
same,outcome,[9],inactive
same,outcome,[10],inactive
same,outcome,[11],inactive
same,outcome,[12],inactive
same,inhibition,[13],26.8% (active)
same,outcome,[14],inactive
same,outcome,[15],inactive
same,outcome,[16],inactive
O=C1Nc2cc(C(=O)NCCCN3CCOCC3)ccc2S/C1=C/c1ccccc1F,outcome,[1],inactive
same,outcome,[2],inactive
same,outcome,[3],inactive
same,outcome,[4],inactive
same,outcome,[5],inactive
same,outcome,[6],inactive
same,outcome,[7],inactive
same,outcome,[8],inactive
same,outcome,[9],inactive
same,outcome,[10],inactive
same,outcome,[11],inactive
same,outcome,[12],inactive
same,outcome,[13],inactive
same,outcome,[14],inactive
same,outcome,[15],inactive
same,outcome,[16],inactive
CCC(O)C1CCN(Cc2cn(-c3ccc(OC)cc3)nc2-c2cccc(F)c2)CC1 (stereo unspecified),outcome,[1],inactive
same,outcome,[2],inactive
same,outcome,[3],inactive
same,outcome,[4],inactive
same,inhibition,[5],98% (active)
same,outcome,[6],inactive
same,outcome,[7],inactive
same,outcome,[8],inactive
same,outcome,[9],inactive
same,outcome,[10],inactive
same,outcome,[11],inactive
same,outcome,[12],inactive
same,outcome,[13],inactive
same,outcome,[14],inactive
same,outcome,[15],inactive
same,outcome,[16],inactive
O=[N+]([O-])c1ccc(O)c(C2=NNC(c3ccccc3F)C2)c1 (stereo unspecified),activation,[1],87% (active)
same,outcome,[2],inactive
same,outcome,[3],inactive
same,outcome,[4],inactive
same,inhibition,[5],55% (active)
same,outcome,[6],inactive
same,outcome,[7],inactive
same,outcome,[8],inactive
same,inhibition,[9],50% (active)
same,outcome,[10],inactive
same,outcome,[11],inactive
same,activation,[12],8.52% (active)
same,outcome,[13],inactive
same,outcome,[14],inactive
same,activation,[15],20.8% (active)
same,outcome,[16],inactive
Cc1ccc(C)c2[nH]c(=O)c(CN(CC3CCCO3)C(=S)NCc3ccco3)cc12 (stereo unspecified),outcome,[1],inactive
same,outcome,[2],inactive
same,outcome,[3],inactive
same,outcome,[4],inactive
same,inhibition,[5],79% (active)
same,outcome,[6],inactive
same,outcome,[7],inactive
same,outcome,[8],inactive
same,outcome,[9],inactive
same,outcome,[10],inactive
same,outcome,[11],inactive
same,outcome,[12],inactive
same,inhibition,[13],37.5% (active)
same,outcome,[14],inactive
same,outcome,[15],inactive
same,outcome,[16],inactive
Cc1ccccc1C(=O)NC1CC2CCC(C1)N2Cc1ccccc1 (stereo unspecified),outcome,[1],inactive
same,outcome,[2],inactive
same,outcome,[3],inactive
same,outcome,[4],inactive
same,inhibition,[5],68% (active)
same,inhibition,[6],47% (active)
same,outcome,[7],inactive
same,outcome,[8],inactive
same,outcome,[9],inactive
same,outcome,[10],inactive
same,outcome,[11],inactive
same,outcome,[12],inactive
same,inhibition,[13],43.3% (active)
same,outcome,[14],inactive
same,outcome,[15],inactive
same,outcome,[16],inactive
Cc1cccn2cc(-c3c[nH]c4ccccc34)nc12,outcome,[1],inactive
same,outcome,[2],inactive
same,outcome,[3],inactive
same,outcome,[4],inactive
same,outcome,[5],inactive
same,outcome,[6],inactive
same,outcome,[7],inactive
same,outcome,[8],inactive
same,inhibition,[9],33% (active)
same,outcome,[10],inactive
same,outcome,[11],inactive
same,outcome,[12],inactive
same,inhibition,[13],35.1% (active)
same,outcome,[14],inactive
same,outcome,[15],inactive
same,outcome,[16],inactive
Cc1ccc2c(c1)N(C(=O)CCC(=O)Nc1ccccc1Cl)CC(C)O2 (stereo unspecified),outcome,[1],inactive
same,outcome,[2],inactive
same,outcome,[3],inactive
same,outcome,[4],inactive
same,inhibition,[5],73% (active)
same,outcome,[6],inactive
same,outcome,[7],inactive
same,outcome,[8],inactive
same,outcome,[9],inactive
same,outcome,[10],inactive
same,outcome,[11],inactive
same,outcome,[12],inactive
same,outcome,[13],inactive
same,outcome,[14],inactive
same,outcome,[15],inactive
same,outcome,[16],inactive
CCCCN=C(Nc1ccc(Cl)cc1)c1cccnc1,outcome,[1],inactive
same,outcome,[2],inactive
same,outcome,[3],inactive
same,outcome,[4],inactive
same,inhibition,[5],82% (active)
same,inhibition,[6],54% (active)
same,outcome,[7],inactive
same,outcome,[8],inactive
same,outcome,[9],inactive
same,outcome,[10],inactive
same,outcome,[11],inactive
same,outcome,[12],inactive
same,outcome,[13],inactive
same,outcome,[14],inactive
same,outcome,[15],inactive
same,outcome,[16],inactive
COc1cc(CN(C)CC2CCCN(CCc3ccccc3F)C2)cc(Cl)c1OC (stereo unspecified),outcome,[1],inactive
same,outcome,[2],inactive
same,outcome,[3],inactive
same,outcome,[4],inactive
same,inhibition,[5],93% (active)
same,outcome,[6],inactive
same,outcome,[7],inactive
same,outcome,[8],inactive
same,outcome,[9],inactive
same,outcome,[10],inactive
same,outcome,[11],inactive
same,outcome,[12],inactive
same,inhibition,[13],0.1% (active)
same,outcome,[14],inactive
same,outcome,[15],inactive
same,outcome,[16],inactive
Cc1ccc(-c2csc(N(CCCN(C)C)C(=O)c3ccco3)n2)cc1,outcome,[1],inactive
same,outcome,[2],inactive
same,outcome,[3],inactive
same,outcome,[4],inactive
same,outcome,[5],inactive
same,inhibition,[6],52% (active)
same,outcome,[7],inactive
same,outcome,[8],inactive
same,inhibition,[9],37.5% (active)
same,outcome,[10],inactive
same,outcome,[11],inactive
same,outcome,[12],inactive
same,outcome,[13],inactive
same,outcome,[14],inactive
same,outcome,[15],inactive
same,outcome,[16],inactive
Cc1ccc(C[n+]2cc(-c3ccc(Cl)cc3)n3c2CCC3)cc1,outcome,[1],inactive
same,outcome,[2],inactive
same,outcome,[3],inactive
same,outcome,[4],inactive
same,inhibition,[5],73% (active)
same,inhibition,[6],64% (active)
same,outcome,[7],inactive
same,outcome,[8],inactive
same,outcome,[9],inactive
same,outcome,[10],inactive
same,outcome,[11],inactive
same,outcome,[12],inactive
same,inhibition,[13],41.9% (active)
same,outcome,[14],inactive
same,outcome,[15],inactive
same,outcome,[16],inactive
CCCCCCCNC(=O)COc1ccc2c(c1)C(=O)CC(C)(C)O2,outcome,[1],inactive
same,outcome,[2],inactive
same,outcome,[3],inactive
same,outcome,[4],inactive
same,inhibition,[5],81% (active)
same,inhibition,[6],46% (active)
same,outcome,[7],inactive
same,outcome,[8],inactive
same,outcome,[9],inactive
same,outcome,[10],inactive
same,outcome,[11],inactive
same,outcome,[12],inactive
same,inhibition,[13],24.7% (active)
same,outcome,[14],inactive
same,outcome,[15],inactive
same,outcome,[16],inactive
CCCCCn1c2c(c(=N)c3ccccc31)CCC2,outcome,[1],inactive
same,outcome,[2],inactive
same,outcome,[3],inactive
same,outcome,[4],inactive
same,inhibition,[5],96% (active)
same,inhibition,[6],75% (active)
same,outcome,[7],inactive
same,outcome,[8],inactive
same,inhibition,[9],1.5% (active)
same,outcome,[10],inactive
same,outcome,[11],inactive
same,outcome,[12],inactive
same,inhibition,[13],13.9% (active)
same,outcome,[14],inactive
same,outcome,[15],inactive
same,outcome,[16],inactive
